Assay results from PubChem BioAssay (EPA / NIEHS).
“And” between values parts separate entries of the source, which are not always exact repeats. Equal entries are not always repeated. Records with an inconclusive call do not appear. A structure can be active in one record and inactive in another. The source made the active and inactive calls. The calls were made as follows, unless noted: active = hit-call score of the fitted dose curve at least 0.9, where 1 is the maximum; inactive = score below 0.9.

What was measured:
[1] = read-out: Monocyte Chemoattractant Protein-1 (MCP1), CCL2 (gene 6347); assay: BSK_LPS_MCP1: BioMAP Diversity Plus: LPS Assay for Monocyte Chemoattractant Protein-1 (MCP1) Biomarker Activity (AID 2283081); conditions: primary human HUVEC with PBMC; actives raise or lower the signal;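 as to AC50: secreted MCP-1 protein quantified by ELISA in culture supernatant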
Procedure, shortened: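 ELISA read-out of MCP-1 after 24 h chemical dosing of a human umbilical vein endothelial cell/peripheral blood mononuclear cell co-culture stimulated with LPS. Gain or loss of signal fitted relative to DMSO controls.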

[2] = BSK_LPS_PGE2: BioMAP Diversity Plus: LPS Assay for Prostaglandin E2 (PGE2) Biomarker Activity (AID 2283082); conditions: primary human HUVEC with PBMC; actives raise or lower the signal;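 as to AC50: secreted prostaglandin E2 measured by ELISA in LPS-stimulated co-culture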
Procedure, shortened: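 LPS-activated HUVEC/PBMC co-culture; cmpd dosed, 24 h; PGE2 by ELISA; bidirectional fit vs DMSO; SRB (0.1%, TCA-fixed, 560 nm) in parallel plates for overt cytotox.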

[3] = read-out: Macrophage colony-stimulating factor (MCSF), CSF1 (gene 1435); assay: BSK_LPS_MCSF: BioMAP Diversity Plus: LPS Assay for Macrophage colony-stimulating factor (MCSF) Biomarker Activity (AID 2283083); conditions: primary human HUVEC with PBMC; actives raise or lower the signal
Procedure, shortened: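 HUVEC + PBMC co-culture (human primary), 24 h post-dose; M-CSF by ELISA; gain/loss of signal fitted bidirectionally vs DMSO baseline.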

[4] = read-out: Tissue Factor, F3 (gene 2152); assay: BSK_LPS_TissueFactor: BioMAP Diversity Plus: LPS Assay for Tissue Factor Biomarker Activity (AID 2283084); conditions: primary human HUVEC with PBMC; actives raise or lower the signal
Procedure, shortened: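 HUVEC/PBMC co-culture, LPS-activated; CD142 ELISA read 24 h post-dose; bidirectional curve fit vs DMSO negative control.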

[5] = read-out: Tumor necrosis factor (Homo sapiens) (UniProt P01375); assay: BSK_LPS_TNFa: BioMAP Diversity Plus: LPS Assay for Tumour Necrosis Factor alpha (TNFa) Biomarker Activity (AID 2283085); conditions: primary human HUVEC with PBMC; actives raise or lower the signal
Procedure, shortened: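 Read-out is ELISA of TNFa in primary human endothelial cell–PBMC co-cultures at 24 h after compound. Activity in either direction was fitted against DMSO.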

CD40, CD40 (gene 958) = assay: BSK_SAg_CD40: BioMAP Diversity Plus: SAg Assay for CD40 Biomarker Activity (AID 2283088); conditions: primary human HUVEC with PBMC; actives raise or lower the signal
Procedure, shortened: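 HUVEC/PBMC co-culture, 24 h post-dose; CD40 by ELISA, fluorescence intensity; bidirectional fit vs DMSO negative control.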

CD69, CD69 (gene 969) = assay: BSK_SAg_CD69: BioMAP Diversity Plus: SAg Assay for CD69 Biomarker Activity (AID 2283089); conditions: primary human HUVEC with PBMC; actives raise or lower the signal;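 as to AC50: cell surface CD69 protein quantified by ELISA with fluorescence detection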
Procedure, shortened: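 Values derive from bidirectional fitting relative to DMSO vehicle. Cells: umbilical vein endothelium plus peripheral blood mononuclear cells, treated 24 h before fluorescent ELISA for CD69.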

[6] = read-out: Monocyte Chemoattractant Protein-1 (MCP1), CCL2 (gene 6347); assay: BSK_SAg_MCP1: BioMAP Diversity Plus: SAg Assay for Monocyte Chemoattractant Protein-1 (MCP1) Biomarker Activity (AID 2283090); conditions: primary human HUVEC with PBMC; actives raise or lower the signal
Procedure, shortened: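 MCP-1 levels in the endothelial–PBMC SAg co-culture were quantified by ELISA at 24 h post-dosing; both increases and decreases versus DMSO scored. Cytotoxicity monitored by SRB total protein in parallel cultures.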

[7] = read-out: E-selectin (Homo sapiens) (UniProt P16581); assay: BSK_SAg_Eselectin: BioMAP Diversity Plus: SAg Assay for Eselectin Biomarker Activity (AID 2283091); conditions: primary human HUVEC with PBMC; actives raise or lower the signal
Procedure, shortened: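 E-selectin ELISA readout at 24 h post-dosing in human umbilical vein endothelial cell/PBMC co-culture; gain or loss of signal fitted relative to DMSO baseline.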

[8] = read-out: Monokine induced gamma interferon (MIG), CXCL9 (gene 4283); assay: BSK_SAg_MIG: BioMAP Diversity Plus: SAg Assay for Monokine induced gamma interferon (MIG) Biomarker Activity (AID 2283092); conditions: primary human HUVEC with PBMC; actives raise or lower the signal
Procedure, shortened: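 Values reflect bidirectional fitting of ELISA-measured MIG against DMSO vehicle, taken 24 h after dosing of a co-culture of human umbilical vein endothelial cells and peripheral blood mononuclear cells.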

[9] = read-out: Interleukin-8 (IL8), CXCL8 (gene 3576); assay: BSK_SAg_IL8: BioMAP Diversity Plus: SAg Assay for Interleukin-8 (IL8) Biomarker Activity (AID 2283094); conditions: primary human HUVEC with PBMC; actives raise or lower the signal
Procedure, shortened: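 ELISA read-out of IL-8 in a primary human vascular co-culture (umbilical vein endothelium plus PBMC), taken 24 h after compound addition. Values derive from bidirectional fits against DMSO negative controls.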

[10] = BSK_SAg_Proliferation: Cell Proliferation Assessment in the BioMAP Diversity Plus: SAg Assay (AID 2283095); conditions: primary human HUVEC with PBMC;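 also: relative cell number as total protein by SRB absorbance in sub-confluent culture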
Procedure, shortened: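 Cells (endothelium plus PBMC, human primary) were dosed with chemical, cultured 96 h, fixed in 10% TCA and stained with 0.1% SRB. Absorbance at 560 nm gave relative protein, fitted bidirectionally relative to DMSO.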

[11] = BSK_SAg_SRB: Viability Assessment in the BioMAP Diversity Plus: SAg Assay (AID 2283096); conditions: primary human HUVEC with PBMC;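 also: cells read one day after compound addition; hits may be either gain or loss of signal compared with DMSO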
Procedure, shortened: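 Total protein by sulforhodamine B staining, 24 h after dosing, in HUVEC–PBMC co-culture; DMSO-referenced bidirectional fitting.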

[12] = BSK_SAg_PBMCCytotoxicity: PBMC Cytotoxicity Assessment in the BioMAP Diversity Plus: SAg Assay (AID 2283093); conditions: primary human HUVEC with PBMC;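 also: PBMC viability measured as Alamar Blue reduction fluorescence at 546/580 nm; fitted both ways against DMSO so a hit may be loss or gain of signal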
Procedure, shortened: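 Compound added to 75,000 PBMC/well for 1 h; SEB and TSST-1 then added at 20 ng/mL final each; 90 h incubation; Alamar Blue 6 h; read 546/580 nm ex/em. Activity fitted bidirectionally relative to DMSO baseline.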

[13] = read-out: Vascular cell adhesion molecule 1 (VCAM1), VCAM1 (gene 7412); assay: BSK_LPS_VCAM1: BioMAP Diversity Plus: LPS Assay for Vascular cell adhesion molecule 1 (VCAM1) Biomarker Activity (AID 2283086); conditions: primary human HUVEC with PBMC; actives raise or lower the signal
Procedure, shortened: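 HUVEC + PBMC co-culture, LPS system; compound 24 h; VCAM-1 by ELISA; bidirectional fit vs DMSO control; parallel SRB (0.1%, TCA-fixed, 560 nm) for cytotoxicity.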

CD38, CD38 (gene 952) = assay: BSK_SAg_CD38: BioMAP Diversity Plus: SAg Assay for CD38 Biomarker Activity (AID 2283087); conditions: primary human HUVEC with PBMC; actives raise or lower the signal
Procedure, shortened: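 Human HUVEC plus PBMC co-culture stimulated with superantigen; CD38 measured by ELISA 24 h after chemical dosing. Fluorescence read-out, bidirectional fit against DMSO; cytotoxicity tracked in parallel by SRB and Alamar Blue.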

[14] = molecular target: human CYP2D6, CYP2D6 (gene 1565) (UniProt P10635); assay: NVS_ADME_hCYP2D6: NovaScreen (NVS) CYP450-related Enzyme Activity (ADME) Assay for human CYP2D6 (AID 2283107; active = hit-call score of the fitted dose curve at least 0.9, where 1 is the maximum)
human CYP2D6, CYP2D6 (gene 1565), sequence (P10635 whole entry, looked up): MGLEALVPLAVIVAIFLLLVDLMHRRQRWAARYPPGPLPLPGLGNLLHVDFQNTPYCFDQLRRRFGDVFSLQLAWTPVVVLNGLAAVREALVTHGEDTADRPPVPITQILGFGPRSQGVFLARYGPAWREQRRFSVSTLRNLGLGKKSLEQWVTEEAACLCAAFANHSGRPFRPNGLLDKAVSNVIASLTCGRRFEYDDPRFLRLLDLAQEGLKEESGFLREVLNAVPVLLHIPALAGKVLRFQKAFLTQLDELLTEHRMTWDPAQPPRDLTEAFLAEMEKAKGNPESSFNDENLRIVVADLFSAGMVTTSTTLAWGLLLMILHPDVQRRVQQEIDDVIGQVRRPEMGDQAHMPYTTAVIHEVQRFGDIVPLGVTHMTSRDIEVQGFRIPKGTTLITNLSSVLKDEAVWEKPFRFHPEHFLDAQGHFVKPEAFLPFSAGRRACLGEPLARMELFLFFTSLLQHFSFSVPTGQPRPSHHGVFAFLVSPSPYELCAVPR
Procedure, shortened: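 Fluorescence intensity read 1 h post-dosing; insect-cell-expressed recombinant protein with fluorogenic substrate, no cells. Activity is scored as signal loss relative to acetonitrile baseline, first at a single 10 uM concentration in duplicate, then as concentration series for confirmed actives.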

[15] = molecular target: Cytochrome P450 3A4 (Homo sapiens) (UniProt P08684); assay: NVS_ADME_hCYP3A4: NovaScreen (NVS) CYP450-related Enzyme Activity (ADME) Assay for human CYP3A4 (AID 2283110; active = hit-call score of the fitted dose curve at least 0.9, where 1 is the maximum)
Cytochrome P450 3A4 (Homo sapiens), sequence (P08684 whole entry, looked up): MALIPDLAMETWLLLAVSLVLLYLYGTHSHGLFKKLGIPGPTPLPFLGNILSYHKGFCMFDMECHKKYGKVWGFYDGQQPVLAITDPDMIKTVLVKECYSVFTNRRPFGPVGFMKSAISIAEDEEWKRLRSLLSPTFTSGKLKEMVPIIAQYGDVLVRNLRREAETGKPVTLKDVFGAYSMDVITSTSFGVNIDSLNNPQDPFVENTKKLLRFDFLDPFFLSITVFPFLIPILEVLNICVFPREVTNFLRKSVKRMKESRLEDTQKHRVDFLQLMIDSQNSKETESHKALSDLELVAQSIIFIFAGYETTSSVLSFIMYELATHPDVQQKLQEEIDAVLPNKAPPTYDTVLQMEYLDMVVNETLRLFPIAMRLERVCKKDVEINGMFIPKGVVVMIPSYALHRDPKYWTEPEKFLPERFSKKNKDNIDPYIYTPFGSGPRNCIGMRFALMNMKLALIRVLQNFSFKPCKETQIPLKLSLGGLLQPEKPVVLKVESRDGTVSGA
Procedure, shortened: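 Compounds were first screened in duplicate at 10 uM against recombinant CYP3A4 produced in insect cells, then actives were run in concentration series. Enzyme activity was measured by fluorescence after 0.33 hour, with acetonitrile as baseline.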

Measured: AC50

E-selectin (Homo sapiens), sequence (P16581 whole entry, looked up): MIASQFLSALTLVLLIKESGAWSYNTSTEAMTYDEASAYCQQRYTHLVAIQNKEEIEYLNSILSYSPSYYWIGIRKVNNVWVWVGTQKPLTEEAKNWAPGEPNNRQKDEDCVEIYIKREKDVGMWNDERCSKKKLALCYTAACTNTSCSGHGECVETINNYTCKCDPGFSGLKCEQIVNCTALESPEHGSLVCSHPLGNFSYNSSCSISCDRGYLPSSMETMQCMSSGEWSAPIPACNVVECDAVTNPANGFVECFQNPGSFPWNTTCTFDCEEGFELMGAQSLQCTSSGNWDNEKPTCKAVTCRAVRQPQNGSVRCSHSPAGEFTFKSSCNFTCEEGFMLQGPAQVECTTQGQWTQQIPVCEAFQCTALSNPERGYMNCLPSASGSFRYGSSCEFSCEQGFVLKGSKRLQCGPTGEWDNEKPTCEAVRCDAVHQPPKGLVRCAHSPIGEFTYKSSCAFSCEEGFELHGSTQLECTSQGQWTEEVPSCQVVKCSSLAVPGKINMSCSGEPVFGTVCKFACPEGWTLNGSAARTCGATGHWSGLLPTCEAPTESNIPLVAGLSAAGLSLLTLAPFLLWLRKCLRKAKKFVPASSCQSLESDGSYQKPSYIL
Tumor necrosis factor (Homo sapiens), sequence (P01375 whole entry, looked up): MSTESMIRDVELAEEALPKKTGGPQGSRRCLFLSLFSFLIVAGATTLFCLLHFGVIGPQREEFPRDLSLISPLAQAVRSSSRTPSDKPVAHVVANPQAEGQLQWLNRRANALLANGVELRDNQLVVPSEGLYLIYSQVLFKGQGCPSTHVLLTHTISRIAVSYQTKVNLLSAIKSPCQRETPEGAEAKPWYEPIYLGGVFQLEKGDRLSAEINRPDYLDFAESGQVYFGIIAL

OCCCC(F)(F)C(F)(F)C(F)(F)F
not listed: [12] | [13] | CD38, CD38 (gene 952) | [14] | [15]
inactive: all other assays above

Cc1ccc(S(=O)(=O)OCC(F)(F)C(F)(F)C(F)(F)C(F)(F)C(F)(F)C(F)F)cc1
active: [11] 44 µM and 37.4 µM
not listed: [13] | CD38, CD38 (gene 952) | [14] | [15]
inactive: all other assays above

C=C(C)C(=O)OCC(F)(F)C(F)(F)C(F)(F)C(F)(F)C(F)(F)C(F)(F)C(F)(F)F
inactive: [1] | [2] | [3] | [4] | [5] | [13] | CD38, CD38 (gene 952) | CD40, CD40 (gene 958) | CD69, CD69 (gene 969) | [6] | [7] | [8] | [9] | [10] | [11]
active: [5] 0.0246 µM

FC(F)(F)C(F)(F)C(F)(F)C(F)(F)C(F)(F)C(F)(F)CC1CO1 (stereo not drawn)
not listed: [13] | CD38, CD38 (gene 952) | [14] | [15]
inactive: all other assays above

CC(=O)Nc1ccc(N=Nc2cc(C)ccc2O)cc1
active: CD69, CD69 (gene 969) 5.73 µM | [10] 11 µM | [14] 2.96 µM | [15] 5 µM
not listed: [12] | [13] | CD38, CD38 (gene 952)
inactive: all other assays above

O=C(O)C(F)(F)C(F)(F)C(F)(F)C(F)(F)C(F)(F)C(F)(F)C(F)(F)C(F)(F)C(F)(F)C(F)F
inactive: [3] | [4] | [5] | [7] | [8] | [12]
active: [1] 41.1 µM and 44.3 µM | [2] 42.6 µM and 48.8 µM | [13] 52.5 µM and 46.9 µM | CD40, CD40 (gene 958) 41.9 µM and 44.6 µM | CD69, CD69 (gene 969) 37.6 µM and 47.3 µM | [6] 44.9 µM and 46 µM | [7] 54.2 µM | [9] 41.6 µM and 47.9 µM | [10] 47.8 µM and 54.6 µM | [11] 47.3 µM and 45.8 µM
